The results in this text go back to PubChem BioAssay (NCI).

Test [1] can be described thus: NCI Yeast Anticancer Drug Screen. Data for the rad50 strain (AID 155).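 Also: 0% = growth of vehicle-only cultures of the same strain.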 The following applies: S. cerevisiae rad50 strain growth inhibition; at 50.0 µM; active compounds read high. The gist of the method: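 Readout: growth inhibition relative to vehicle-treated cultures. Compound exposure was carried out in a genetically defined yeast strain deficient in DNA damage repair.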

Test [2] is described as follows: NCI Yeast Anticancer Drug Screen. Data for the mec2-1 strain (AID 157). The following applies: S. cerevisiae mec2-1 strain, at 50.0 µM, active compounds read high. In short, it runs like this: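 Growth inhibition is read against vehicle-treated controls after compound exposure of the mec2-1 yeast strain, which is defective in DNA damage repair or cell cycle control.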

Test [3] is described as follows: NCI Yeast Anticancer Drug Screen. Data for the sgs1 mgt1 strain (AID 161).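 Also: 0% = growth of cultures given vehicle only.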 The following applies: S. cerevisiae sgs1 mgt1 strain, at 50.0 µM, active compounds read high. The gist of the method: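 Compounds are added to genetically altered yeast, and growth is compared with cultures given vehicle alone to give percent inhibition.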
Test [4] can be described thus: NCI Yeast Anticancer Drug Screen. Data for the cln2 rad14 strain (AID 165).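 Also: 0% = growth equal to vehicle treated cultures.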 Particulars: S. cerevisiae cln2 rad14 strain, at 50.0 µM, active compounds read high. The gist of the method:
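Growth inhibition, relative to vehicle-treated controls, is the read-out. The test organism is a yeast strain with defined genetic alterations, cln2 rad14.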

A short description of test [5]: NCI Yeast Anticancer Drug Screen. Data for the bub3 strain (AID 167). The following applies: S. cerevisiae bub3 mutant strain, at 50.0 µM, active compounds read high. In short, it runs like this:
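Readout: yeast growth inhibition, expressed relative to vehicle-only wells. The test organism is a mutant strain from a panel with lesions in DNA repair or checkpoint genes.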

Test [6] is described as follows: NCI Yeast Anticancer Drug Screen. Data for the mlh1 rad18 strain (AID 175). The following applies: S. cerevisiae mlh1 rad18 strain growth inhibition; at 50.0 µM; active compounds read high. In short, it runs like this:
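Cells of a genetically altered yeast strain, deficient in DNA damage repair, were treated with compound. Their growth was then compared with that of vehicle-treated cultures to give inhibition.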

Each structure is given as a SMILES string. This is part of a sample that, as a whole, favours compounds with a hit. Of some 79,000 tested, about 15% had one in any assay. Unmarked numbers belong to inactive results. Activity calls are given as the source filed them. Rule as the data show it: active = growth inhibition above about 70%; inactive = the rest.

For the compound `c1ccc2c(c1)sc1ccccc12`, the growth inhibition is 15.5% in test [1]; -13.7% in test [2]; 16.9% in test [3]; -29.4% in test [4]; -8.6% in test [5]; 15.2% in test [6].

In the case of `CC(Cc1ccc(Cl)cc1Cl)NO` (stereo not given), the growth inhibition in test [1] was 15.7%; in test [2], -12.2%; in test [3], -15.9%; in test [4] it was -25.6%; in test [5], -43.2%; in test [6], -2.15%.

For the compound `CCCCCCCCCCCCCCCCCC(=O)[O][Pb]([CH3])([CH3])[CH3]`, the growth inhibition in test [1] was 0.8%; in test [2], 0.5%; in test [3], 18.8%; in test [4], 21.6%; in test [5], 2.8%; in test [6], 13.1%.

For `O=c1cc(N2CCNCC2)nc2ccccn12`, the growth inhibition was 2.9% in test [1]; 4.4% in test [2]; 4.95% in test [3]; 1.4% in test [4]; 6.95% in test [5]; 6.35% in test [6].

Consider `O=c1n(CC2CO2)c2ccccc2n1CC1CS1` (stereo not given), for which the growth inhibition in test [1] was -7.4%; in test [2], -36%; in test [3], 7%; in test [4], -12.8%; in test [5], -41.4%; in test [6] it was 1.7%.

For `O=P(Nc1ccccc1)(Oc1ccccc1)N(CCCl)CCCl` (stereo not given), the growth inhibition is 29.4% in test [1]; -10% in test [2]; 1.2% in test [3]; 24.2% in test [4]; 7.7% in test [5]; 20.6% in test [6].

With `CN1CCN(C)C12C=c1ccccc1=CC21CC1`, the growth inhibition is 5.05% in test [1]; -15.9% in test [2]; -45.6% in test [3]; -2.65% in test [4]; -39.9% in test [5]; -8.15% in test [6].

Consider `O=CNc1ccccc1`, for which the growth inhibition in test [1] is 18.6%; in test [2] it was 1.7%; in test [3], 0.85%; in test [4] it was 6.5%; in test [5] it was 7.65%; in test [6] it was 7.25%.

As to `[CH3][Sn]([CH3])([Br])[CH2]CCBr`, the growth inhibition in test [1] is 84.2% (active); in test [2], 88.1% (active); in test [3], 89.2% (active); in test [4] it was 48.5%; in test [5], 95% (active); in test [6], 96.5% (active).

For the compound `C=C[CH2][Sn]([Br])([c]1ccccc1)[c]1ccccc1`, the growth inhibition in test [1] was 99.3% (active); in test [2], 99.2% (active); in test [3], 99.2% (active); in test [4], 98.8% (active); in test [5], 98.8% (active); in test [6], 99.3% (active).

Regarding `CCN(CC)CCc1ccncc1`, the growth inhibition in test [1] was 12.6%; in test [2], 10.1%; in test [3], 6.65%; in test [4] it was 30%; in test [5], -5.05%; in test [6] it was 9.65%.

As to `C/C=C1/C[C@@H](C)[C@@](C)(O)C(=O)OCC2=CC[N+]3([O-])CC[C@@H](OC1=O)[C@@H]23` (stereo not given in full), the growth inhibition is -0.9% in test [1]; -17.4% in test [2]; -3.4% in test [3]; 10.7% in test [4]; -15.9% in test [5]; -53.6% in test [6].

`CCOP(C)(=O)C(N)Cc1ccc(OC)c(OC)c1` (stereo not given): the growth inhibition in test [1] was -39.6%; in test [2] it was -59.5%; in test [3], -40.1%; in test [4], -16.4%; in test [5], 1.1%; in test [6], -34.5%.

Regarding `O=C1C=CC(=O)N1CO`, the growth inhibition in test [1] is 23.2%; in test [2] it was 19.2%; in test [3] it was 9%; in test [4], 6.4%; in test [5], 26.9%; in test [6], 9.25%.

For the compound `CC12CCC3C(CC(N4CC4)C4(O)CC(O)CCC34C)C1CCC2=O` (stereo not given), the growth inhibition in test [1] was 15.6%; in test [2], -10.2%; in test [3] it was -3.85%; in test [4], 14.8%; in test [5] it was -8%; in test [6], -8%.

As for `CC(C)C(O)(C(=O)OCC1=CCN2CCC(O)C12)C(C)O` (stereo not given), the growth inhibition in test [1] is 2.55%; in test [2] it was 0.1%; in test [3], 25.1%; in test [4] it was 9.55%; in test [5], 12.6%; in test [6] it was 8.5%.

Regarding `CC(C)c1cccc(C(C)C)c1O`, the growth inhibition was 22.2% in test [1]; 26% in test [2]; -21.9% in test [3]; 3.5% in test [4]; 10.9% in test [5]; 12.9% in test [6].

As to `COC[C@H]1OC(=O)c2coc3c2[C@@]1(C)C1=C(C3=O)[C@@H]2CCC(=O)[C@@]2(C)C[C@H]1OC(C)=O`, the growth inhibition in test [1] is 92.3% (active); in test [2], 93.3% (active); in test [3] it was 89.4% (active); in test [4] it was 89.1% (active); in test [5], 86.1% (active); in test [6] it was 88.8% (active).

For `Cc1ccc(NC(=O)c2cc3ccccc3cc2O)c(C)c1`, the growth inhibition in test [1] was 17.1%; in test [2] it was -16.1%; in test [3], 20.7%; in test [4] it was 8.75%; in test [5], 17.9%; in test [6] it was 21.8%.

With `COC(=O)C[N+]1(C)C2CCC1CC(O)C2` (stereo not given), the growth inhibition in test [1] was 1.5%; in test [2], 2.75%; in test [3] it was 0.55%; in test [4] it was -23.3%; in test [5], -17.1%; in test [6] it was 9.95%.
